# Most compounds without a hit are left out; they make up all but 1.5% or so of the library.
# IDE act: activators of human insulin-degrading enzyme in cells. activation, % at 5.96 µM. 0.073% of 340,000 active. P14735. HEK cells, FAbeta-B cleavage, fluorescence polarization; 0% vehicle, 100% cell-free pure enzyme wells;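 active means activation above the mean of all tested compounds plus 3 SD, set per screening campaign, cut at about 17% in these data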
# Target sequence (P14735 whole entry, looked up): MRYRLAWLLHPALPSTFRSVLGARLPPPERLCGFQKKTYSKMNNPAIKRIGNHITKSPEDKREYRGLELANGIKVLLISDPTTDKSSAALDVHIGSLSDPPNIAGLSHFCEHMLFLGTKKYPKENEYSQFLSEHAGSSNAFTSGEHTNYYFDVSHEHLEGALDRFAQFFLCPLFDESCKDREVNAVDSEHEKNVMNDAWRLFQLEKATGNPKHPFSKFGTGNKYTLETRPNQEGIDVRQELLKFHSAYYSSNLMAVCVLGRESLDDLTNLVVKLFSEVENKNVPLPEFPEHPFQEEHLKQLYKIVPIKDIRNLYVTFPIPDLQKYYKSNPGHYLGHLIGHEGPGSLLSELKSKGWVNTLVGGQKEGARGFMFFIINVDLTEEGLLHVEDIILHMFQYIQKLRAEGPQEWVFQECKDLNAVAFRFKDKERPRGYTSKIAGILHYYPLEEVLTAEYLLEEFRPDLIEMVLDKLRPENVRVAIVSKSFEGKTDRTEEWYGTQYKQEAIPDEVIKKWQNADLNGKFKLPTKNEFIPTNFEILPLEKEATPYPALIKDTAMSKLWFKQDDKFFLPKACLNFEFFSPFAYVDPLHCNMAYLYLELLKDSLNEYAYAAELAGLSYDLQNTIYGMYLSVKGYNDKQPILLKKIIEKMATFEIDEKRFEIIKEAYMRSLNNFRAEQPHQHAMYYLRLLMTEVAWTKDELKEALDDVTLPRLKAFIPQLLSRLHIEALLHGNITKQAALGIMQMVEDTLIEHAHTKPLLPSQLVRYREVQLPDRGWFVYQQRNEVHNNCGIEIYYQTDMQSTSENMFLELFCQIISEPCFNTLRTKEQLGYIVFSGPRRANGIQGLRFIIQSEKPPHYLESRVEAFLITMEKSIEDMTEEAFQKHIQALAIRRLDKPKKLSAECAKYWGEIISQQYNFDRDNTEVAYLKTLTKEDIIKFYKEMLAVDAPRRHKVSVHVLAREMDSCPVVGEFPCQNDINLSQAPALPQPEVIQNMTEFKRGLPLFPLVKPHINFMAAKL
# TPT1 inhibitor: C. albicans TPT1 enzyme inhibition. 0.81% of 300,000 active. inhibition, % at 5 µM. AID 1962. recombinant caTPT1, FP RNA substrate dephosphorylation;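 active means inhibition above the mean of all tested compounds plus 3 SD, set per screening campaign, cut at about 24% in these data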;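 further: plate controls were DMSO alone for no effect and ferristatin control at 100 nM for full effect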
# RTF Ca sens inh: cardiac RTF calcium desensitization. 0.12% of 340,000 active. P19429+P45379. inhibition, % at 7.15 µM. AID 493244. IANBD-labeled cardiac RTF, Ca2+ fluorescence;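 active means inhibition above the mean inhibition of all tested compounds plus 3 SD, cut at about 17% in these data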;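 further: assay run at fixed EC70 calcium of 1.6 mM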
# CRFR2-BP ag: CRF-BP/CRF-R2 complex agonism. HEK293 CRF-R2/CRF-BP, calcium dye fluorescence (FLIPR); percent of saturating CRF peptide response. AID 588473. activation, % at 13.2 µM. 0.46% of 350,000 active;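 active means activation of at least 50%, plus an integration ratio under a set limit after plate pattern correction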;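 further: plate controls were neutral control wells without compound for no effect and CRF at EC100 for full effect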
# RTF Ca sens act: increases calcium sensitivity of human cardiac regulated thin filaments; P19429+P45379; IANBD-labeled TnC RTF fluorescence at EC20 calcium; 0% EC20 calcium, 100% full calcium; activation, % at 7.2 µM; 0.24% of 340,000 active; AID 493008;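 active means activation above the mean over all tested compounds plus 3 SD, cut at about 30% in these data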;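 further: rise in fluorescence read as greater calcium sensitivity of cardiac thin filaments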
# IDE inh: cellular human IDE inhibition; P14735; HEK cells, FAbetaB cleavage, fluorescence polarization; inhibition, % at 5.59 µM; 0.41% of 320,000 active; AID 434962;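 active means percent inhibition above the average of all tested compounds plus 3 SD, set per screening campaign, cut at about 16% in these data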;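 further: IDE supplied by intact live HEK cells; FP after avidin binding of uncleaved biotin substrate so inhibition keeps polarization high; 0% = DMSO wells and 100% = 60 µM reference IDE inhibitor Ii1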
# RTF inh confirm: confirmation of inhibitors of cardiac thin filament calcium sensitivity | shares compounds with RTF Ca sens inh | reconstituted cardiac thin filaments, calcium sensitivity fluorescence | inhibition, % at 7.15 µM | 8% of 360 active | AID 504635; in the data active means inhibition above about 18%
# * hit, by the source's call; . = no result given; ! = not active in a repeat.
SMILES,IDE act,TPT1 inhibitor,RTF Ca sens inh,CRFR2-BP ag,RTF Ca sens act,IDE inh,RTF inh confirm
CCc1cccc(NC(=O)C2CCCN(S(=O)(=O)c3cccs3)C2)c1 (stereo not given),0,4,24*,1,4,2,-2
CCn1c(Cc2ccccc2)nnc1SCC(=O)c1c(N)n(C2CC2)c(=O)[nH]c1=O,3,.,-5,0,-5,-5,.
COc1cc(CCC(=O)OCC(=O)Nc2c(Cl)cccc2Cl)cc(OC)c1OC,-2,-1,-6,-1,-1,-1,.
Cc1cccc(N2CCN(C(=O)CCCn3c(=O)[nH]c4ccsc4c3=O)CC2C)c1 (stereo not given),2,-2,-6,1,3,2,.
O=[N+]([O-])/C(C(Cl)=C(Cl)Cl)=C1\Nc2ccccc2O1,-3,-3,-12,0,-7,1,.
CCn1c(/C=C/c2ccccc2F)nc2ccccc2c1=O,16,.,-3,1,3,.,.
O=C(c1cc(C2CC2)nn1-c1ccccc1)N1CCN(Cc2ccccc2)CC1,.,.,.,0,.,.,.
CN(C)S(=O)(=O)c1ccc(NC(=O)N2CCN(c3ccccc3Cl)CC2)cc1,-2,-5,19*,-1,-6,9,-3
Cc1ccc(NC(=O)c2cc(-n3cnnc3)ccc2Cl)cc1,7,0,-1,0,-1,-2,.
O=S1(=O)N=C(N(CCO)/N=C/c2ccc(Cl)cc2)c2ccccc21,-1,-2,0,-3,-2,1,.
COc1ccc(C2C=C(c3ccc(C)cc3)Nc3ncnn32)cc1 (stereo not given),-3,.,-13,2,0,.,.
O=C(COc1ccc(Br)cc1Br)NC(=S)N1CCCc2ccccc21,8,-3,17*,-4,0,-2,-3
CCN(CC(=O)Nc1c(F)cccc1F)C(=O)/C=C/c1ccc2ccccc2n1,5,9,20*,-5,-11,-1,2
Cc1ccc(CS(=O)Cc2ccc(C(=O)NCc3ccc(OC(C)C)cc3)o2)cc1 (stereo not given),0,-3,27*,-1,3,9,-1
CC(=O)c1ccc(NC(=O)c2noc(C(C)C)c2[N+](=O)[O-])cc1,-3,0,188*,0,-6,0,-3
COc1ccc(C2C(C(=O)c3ccccc3)N3c4ccccc4C=CC3C2[N+](=O)[O-])cc1 (stereo not given),-29,.,-26,12,18,.,.
COc1ccc(S(=O)(=O)N(C)CC(=O)NCCN2CCOCC2)cc1C,1,3,-27,0,4,-4,.
O=C(CN1C(=O)/C(=C2\SC(=S)N(CCS(=O)(=O)O)C2=O)c2ccccc21)Nc1cccc(Br)c1,-3,3,30*,-1,-25,2,3
CN(N)C(=S)Nc1ccc(Cl)cc1,0,-3,18*,1,3,4,-3
O=S(=O)(O)c1ccc(O)c2cc(Nc3ccccc3)ccc12,3,.,105*,0,-48,.,50*
CC1CCCN(C(=O)CCNC(=O)Cn2cnc3ccccc3c2=O)C1 (stereo not given),4,-3,10,1,1,-3,.
Cc1csc(SCC(=O)Nc2cc(S(=O)(=O)N(C)C)ccc2C)n1,2,-1,-16,-2,-7,4,.
COc1ccc(C(=NNc2ccccc2C(=O)O)c2ccc(OC)cc2)cc1,4,-4,17*,0,0,-1,-4
O=C(O)CN1C(=O)/C(=C/c2ccc(N3CCCCC3)o2)SC1=S,-29,9,-13,6,15,-1,.
CC/C(=C(\c1ccc(O)cc1)c1ccc(OCCN(C)C)cc1)c1ccccc1,-6,0,18*,3,2,0,-1
SMILES,IDE act,TPT1 inhibitor,RTF Ca sens inh,CRFR2-BP ag,RTF Ca sens act,IDE inh,RTF inh confirm
O=C(Nc1ccc2nc(-c3ccco3)c(-c3ccco3)nc2c1)NC1CC1,1,.,24*,4,-24,.,19*
C[C@H](O)CC(=O)O,2,-2,19*!,2,-8,-1,-3
N#Cc1ccc(N2CCc3ccccc3C2)c([N+](=O)[O-])c1,-3,0,188*,-2,-2,-9,-5
CCc1cccc(CC)c1NC(=O)COC(=O)CCc1cc(OC)c(OC)c(OC)c1,2,2,19*,-6,2,0,2
CCOc1ccc(NS(=O)(=O)c2ccc3c(c2)N(C(C)=O)CC3)cc1,5,-2,4,-1,11,5,.
CCCc1c(O)nc(SC2CC(=O)N(c3ccc(OC)cc3)C2=O)[nH]c1=O (stereo not given),0,-2,17*,3,-1,1,-2
CCOC(=O)Cn1nc(C)cc1NC(=O)c1cccnc1,3,1,21*,1,0,1,-1
O=C(Nc1cc(F)cc(F)c1)c1ccc(NCCCN2CCCCCC2)c([N+](=O)[O-])c1,1,1,8,0,4,-2,.
O=[N+]([O-])c1nn(-c2ccc3c(c2)OCCO3)n(O)c1=NCCC1=CCCCC1,4,1,18*,-1,-2,-3,2
CCOc1ccc(CN2CCN(Cc3cc4ccccc4[nH]3)CC2CCO)cc1 (stereo not given),3,.,-11,15,-1,.,.
NNC(=O)c1nnsc1-c1csnn1,-1,.,-8,-4,-1,.,.
O=C(O)CCC(=O)NNc1ccccc1[N+](=O)[O-],2,-1,-10,0,-1,0,.
COc1ccc(NC(=O)CSc2nnc(NC(=O)c3ccco3)s2)cc1OC,-4,-1,-4,-2,0,0,.
O=C(CSCc1cccc(F)c1)N1CCN(c2ccccc2)CC1,-2,1,-9,-1,1,4,.
Cc1cccc(NS(=O)(=O)c2ccc(C)c(C(=O)NNC(=O)c3csc(N4CCOCC4)n3)c2)c1,3,.,-8,2,-2,.,.
Cc1ccc(N2CC(C(=O)N3CCN(c4ccccc4)CC3)CC2=O)cc1 (stereo not given),1,5,17*,-2,4,0,-4
COc1ccc(OC)c(N=c2ssnc2Cl)c1,1,-1,6,-1,3,-2,.
O=C1CSC(=Nc2cccc([N+](=O)[O-])c2)N1,1,1,-2,1,-9,-2,.
COCCCC/C(=N\OCCN)c1ccc(C(F)(F)F)cc1,3,-1,20*!,-1,3,0,2
COc1ccccc1NC(=O)N1C2CCCC1CC(NC(=O)c1ccccc1)C2 (stereo not given),-1,-1,-11,1,5,7,.
NCCNC(=O)Cc1ccc(NC(=O)Cc2ccc(Nc3ncnc4c3ncn4[C@@H]3O[C@H](CO)[C@@H](O)[C@H]3O)cc2)cc1,-8,-2,23*,6,-4,6,-3
